Holding throughout (assay): DAPPL (digital affinity profiling via proximity ligation, sequencing); 10 mM Tris-HCl pH 7.5, 50 mM NaCl, 1 mM DTT, 4% glycerol, room temperature, 30 min; GST-TFs on glutathione beads, 16-mer random dsDNA library, 0.1% formaldehyde crosslink after washing; high values mean tight binding
Settings in all cases: protein: recombinant; tags: N-terminal GST; dsDNA, one strand shown

In one experiment the target is T1, ELK3 (Homo sapiens, UniProt P41970 1-407).
T1 sequence: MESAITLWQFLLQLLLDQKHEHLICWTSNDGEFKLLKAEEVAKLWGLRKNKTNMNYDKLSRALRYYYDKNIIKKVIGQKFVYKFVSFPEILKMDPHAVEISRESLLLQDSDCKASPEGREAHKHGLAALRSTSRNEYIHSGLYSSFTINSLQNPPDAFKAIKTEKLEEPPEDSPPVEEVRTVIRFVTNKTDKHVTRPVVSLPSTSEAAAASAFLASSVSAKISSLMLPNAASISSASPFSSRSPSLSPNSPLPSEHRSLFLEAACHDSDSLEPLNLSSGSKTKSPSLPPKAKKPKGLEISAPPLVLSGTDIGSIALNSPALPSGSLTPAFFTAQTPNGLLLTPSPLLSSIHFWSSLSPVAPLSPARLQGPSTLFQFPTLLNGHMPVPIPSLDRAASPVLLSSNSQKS
In a few lines:
(§1)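 Human transcription factors fused to GST were expressed in yeast, captured on glutathione beads, given DNA barcodes and pooled with a GST-only negative control. Pools were incubated with 200 nmole of a 16-mer random double-stranded DNA library in Tris/NaCl/DTT/glycerol buffer at room temperature for 30 min. They were then washed, crosslinked with 0.1% formaldehyde, proximity-ligated (BsaI/T4 ligase, 1 h, 37 °C), PCR-amplified and sequenced on an Illumina NextSeq500. Binding signal is each 6-mer's read frequency for a factor divided by its frequency for the GST control.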

For another experiment, the target named is T2, ELK4 (Homo sapiens, UniProt P28324-2 1-405).
T2 sequence: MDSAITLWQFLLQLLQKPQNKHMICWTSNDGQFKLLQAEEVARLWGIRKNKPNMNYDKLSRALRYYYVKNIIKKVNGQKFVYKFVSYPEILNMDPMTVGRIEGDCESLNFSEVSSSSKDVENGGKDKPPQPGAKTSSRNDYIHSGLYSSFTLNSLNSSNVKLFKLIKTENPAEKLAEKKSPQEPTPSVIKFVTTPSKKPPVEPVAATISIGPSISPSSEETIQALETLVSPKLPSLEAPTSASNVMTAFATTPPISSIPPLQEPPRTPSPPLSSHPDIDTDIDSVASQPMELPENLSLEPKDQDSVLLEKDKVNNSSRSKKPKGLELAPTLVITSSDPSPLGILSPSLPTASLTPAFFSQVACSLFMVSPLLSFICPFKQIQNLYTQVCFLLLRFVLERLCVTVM
In a few lines: as §1

The next experiment addresses T3, ELF3 (Homo sapiens, UniProt P78545 1-371).
T3 sequence: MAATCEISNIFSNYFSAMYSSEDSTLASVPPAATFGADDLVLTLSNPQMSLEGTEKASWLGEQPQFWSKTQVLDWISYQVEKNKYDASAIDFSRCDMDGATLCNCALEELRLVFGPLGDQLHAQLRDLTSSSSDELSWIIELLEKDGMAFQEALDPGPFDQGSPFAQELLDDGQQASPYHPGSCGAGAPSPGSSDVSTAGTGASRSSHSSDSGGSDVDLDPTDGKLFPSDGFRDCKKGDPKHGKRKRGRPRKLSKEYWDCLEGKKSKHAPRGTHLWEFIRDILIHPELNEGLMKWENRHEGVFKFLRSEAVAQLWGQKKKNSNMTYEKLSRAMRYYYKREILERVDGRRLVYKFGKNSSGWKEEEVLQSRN
The method in brief: as §1

Another experiment deals with T4, ETV7 (Homo sapiens, UniProt Q9Y603 1-341).
T4 sequence: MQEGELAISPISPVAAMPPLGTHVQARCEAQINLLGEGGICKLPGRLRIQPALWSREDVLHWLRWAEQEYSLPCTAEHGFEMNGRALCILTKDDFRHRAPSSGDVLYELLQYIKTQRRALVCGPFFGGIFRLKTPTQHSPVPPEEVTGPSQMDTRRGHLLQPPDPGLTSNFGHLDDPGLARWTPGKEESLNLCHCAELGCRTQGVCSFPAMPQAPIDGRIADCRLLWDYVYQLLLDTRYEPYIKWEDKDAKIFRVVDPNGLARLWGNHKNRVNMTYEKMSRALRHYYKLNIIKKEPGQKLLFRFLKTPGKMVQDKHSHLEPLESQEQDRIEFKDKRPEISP
In a few lines:
as §1

The target in another experiment is T5, ETV2 (Homo sapiens, UniProt O00321 1-342).
T5 sequence: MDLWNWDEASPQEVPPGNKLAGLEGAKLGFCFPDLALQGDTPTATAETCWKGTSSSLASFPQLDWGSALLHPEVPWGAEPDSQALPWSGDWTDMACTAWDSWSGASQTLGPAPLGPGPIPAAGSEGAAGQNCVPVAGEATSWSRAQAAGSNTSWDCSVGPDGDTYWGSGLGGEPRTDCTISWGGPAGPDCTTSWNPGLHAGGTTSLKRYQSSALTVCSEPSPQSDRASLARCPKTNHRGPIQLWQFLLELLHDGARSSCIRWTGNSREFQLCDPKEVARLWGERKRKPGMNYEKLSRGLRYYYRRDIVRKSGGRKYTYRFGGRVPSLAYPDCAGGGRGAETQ
In a few lines: as §1

In another experiment the target is CRX (Homo sapiens, UniProt O43186 1-299). The method in brief: as §1

Experimental findings from publication PMC7862700, “An all-to-all approach to the identification of sequence-specific readers for epigenetic DNA modifications on cytosine” are described below.

Chain of CRX (O43186 whole entry): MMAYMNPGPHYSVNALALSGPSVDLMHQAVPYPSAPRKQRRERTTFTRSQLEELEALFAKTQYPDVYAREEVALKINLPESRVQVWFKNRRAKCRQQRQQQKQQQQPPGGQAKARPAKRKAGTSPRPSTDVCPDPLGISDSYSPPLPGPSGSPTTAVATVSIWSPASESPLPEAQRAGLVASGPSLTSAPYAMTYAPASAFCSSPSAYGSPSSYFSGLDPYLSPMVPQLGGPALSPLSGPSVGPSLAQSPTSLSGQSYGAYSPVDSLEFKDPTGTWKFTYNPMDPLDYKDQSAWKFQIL

On to TGCTGC, for which the binding signal with ELK3 is 1.08 fold enrichment (6-mer frequency, TF over GST control); in the experiment with ELK4, 1.22 fold enrichment (6-mer frequency, TF over GST control); with ELF3 it was 1.11 fold enrichment (6-mer frequency, TF over GST control); with ETV7, 1.1 fold enrichment (6-mer frequency, TF over GST control).
TTGCCG: the binding signal in the experiment with ELK3 was 1.07 fold enrichment (6-mer frequency, TF over GST control); with ELK4, 1 fold enrichment (6-mer frequency, TF over GST control); with ELF3, 1.09 fold enrichment (6-mer frequency, TF over GST control); with ETV7, 1.22 fold enrichment (6-mer frequency, TF over GST control).
AGCAAC: the binding signal with ELK4 was 1.12 fold enrichment (6-mer frequency, TF over GST control); with ETV7, 1.1 fold enrichment (6-mer frequency, TF over GST control).
GTCTAC: the binding signal with ELK3 is 1.06 fold enrichment (6-mer frequency, TF over GST control); in the experiment with ELK4 it was 1 fold enrichment (6-mer frequency, TF over GST control).
In the case of TGGTCA, the binding signal with ELK4 is 1.04 fold enrichment (6-mer frequency, TF over GST control); with ELF3, 1.1 fold enrichment (6-mer frequency, TF over GST control).
Turning to TAACCG, the binding signal was 1.13 fold enrichment (6-mer frequency, TF over GST control) with ELK3; 1.2 fold enrichment (6-mer frequency, TF over GST control) with ETV2; 1.04 fold enrichment (6-mer frequency, TF over GST control) in the experiment with ELF3; 1.1 fold enrichment (6-mer frequency, TF over GST control) with CRX; 1.02 fold enrichment (6-mer frequency, TF over GST control) with ETV7.
For the sequence ATAAGG, the binding signal was 1.19 fold enrichment (6-mer frequency, TF over GST control) with ELK3; 1.02 fold enrichment (6-mer frequency, TF over GST control) in the experiment with ETV2; 1.1 fold enrichment (6-mer frequency, TF over GST control) with ELF3; 1.28 fold enrichment (6-mer frequency, TF over GST control) in the experiment with CRX.
Consider CATACC, for which the binding signal with ELK3 was 1.09 fold enrichment (6-mer frequency, TF over GST control); with ETV2, 1.16 fold enrichment (6-mer frequency, TF over GST control); with ELF3 it was 1 fold enrichment (6-mer frequency, TF over GST control); in the experiment with ETV7 it was 1.03 fold enrichment (6-mer frequency, TF over GST control).
As to AAACCG, the binding signal with ELK3 was 1.09 fold enrichment (6-mer frequency, TF over GST control); with ETV2, 1.03 fold enrichment (6-mer frequency, TF over GST control); with ELF3, 1.07 fold enrichment (6-mer frequency, TF over GST control); in the experiment with ETV7 it was 1.04 fold enrichment (6-mer frequency, TF over GST control).
For the sequence AGCTGT, the binding signal with ELK4 was 1.04 fold enrichment (6-mer frequency, TF over GST control); in the experiment with ETV2, 1.07 fold enrichment (6-mer frequency, TF over GST control); with CRX, 1.02 fold enrichment (6-mer frequency, TF over GST control).
On to CACGGA, for which the binding signal was 1.05 fold enrichment (6-mer frequency, TF over GST control) with ELK4 and 1.09 fold enrichment (6-mer frequency, TF over GST control) with ELF3.
As for CGCTAT, the binding signal with ELK3 was 1.13 fold enrichment (6-mer frequency, TF over GST control); with ELK4 it was 1.07 fold enrichment (6-mer frequency, TF over GST control); with ETV2 it was 1.15 fold enrichment (6-mer frequency, TF over GST control); in the experiment with ELF3 it was 1.01 fold enrichment (6-mer frequency, TF over GST control); with ETV7, 1.25 fold enrichment (6-mer frequency, TF over GST control).
As to GCCGCC, the binding signal with ELK3 was 1.15 fold enrichment (6-mer frequency, TF over GST control); with ELF3, 1.08 fold enrichment (6-mer frequency, TF over GST control); in the experiment with ETV7, 1.03 fold enrichment (6-mer frequency, TF over GST control).
For the sequence TGTGGC, the binding signal with ELK4 is 1.16 fold enrichment (6-mer frequency, TF over GST control); in the experiment with ETV2, 1.23 fold enrichment (6-mer frequency, TF over GST control); in the experiment with ELF3 it was 1.02 fold enrichment (6-mer frequency, TF over GST control); in the experiment with ETV7, 1.01 fold enrichment (6-mer frequency, TF over GST control).
On to GGCCCC, for which the binding signal with ELK4 is 1.02 fold enrichment (6-mer frequency, TF over GST control); with ETV2, 1.13 fold enrichment (6-mer frequency, TF over GST control); with ELF3, 1.02 fold enrichment (6-mer frequency, TF over GST control).
In the case of CGATGT, the binding signal with ELK3 was 1.04 fold enrichment (6-mer frequency, TF over GST control); with ETV2, 1.07 fold enrichment (6-mer frequency, TF over GST control); with ELF3 it was 1.11 fold enrichment (6-mer frequency, TF over GST control); with ETV7, 1.14 fold enrichment (6-mer frequency, TF over GST control).
Regarding CGTCGC, the binding signal was 1.09 fold enrichment (6-mer frequency, TF over GST control) with ELK3; 1.2 fold enrichment (6-mer frequency, TF over GST control) in the experiment with ETV2; 1.1 fold enrichment (6-mer frequency, TF over GST control) with ELF3; 1.23 fold enrichment (6-mer frequency, TF over GST control) with ETV7.
As to GCTGCG, the binding signal with ELK3 is 1.04 fold enrichment (6-mer frequency, TF over GST control); in the experiment with ELF3 it was 1.03 fold enrichment (6-mer frequency, TF over GST control); with ETV7, 1.19 fold enrichment (6-mer frequency, TF over GST control).
In the case of GTGTCC, the binding signal with ELK3 is 1.05 fold enrichment (6-mer frequency, TF over GST control); in the experiment with ETV2, 1.19 fold enrichment (6-mer frequency, TF over GST control); with ELF3, 1.22 fold enrichment (6-mer frequency, TF over GST control); with ETV7 it was 1.22 fold enrichment (6-mer frequency, TF over GST control).
Regarding ACGGCA, the binding signal is 1.01 fold enrichment (6-mer frequency, TF over GST control) in the experiment with ELK3 and 1.1 fold enrichment (6-mer frequency, TF over GST control) in the experiment with ELF3.
For the sequence GAAGTC, the binding signal with ELK3 was 1.19 fold enrichment (6-mer frequency, TF over GST control); in the experiment with ETV2 it was 1.08 fold enrichment (6-mer frequency, TF over GST control); with ELF3 it was 1.1 fold enrichment (6-mer frequency, TF over GST control); with ETV7, 1.1 fold enrichment (6-mer frequency, TF over GST control).
In the case of GTACGC, the binding signal is 1.17 fold enrichment (6-mer frequency, TF over GST control) with ELF3 and 1.09 fold enrichment (6-mer frequency, TF over GST control) with ETV7.
As to GGACTC, the binding signal is 1.04 fold enrichment (6-mer frequency, TF over GST control) in the experiment with ELK3; 1.04 fold enrichment (6-mer frequency, TF over GST control) in the experiment with ELK4; 1.01 fold enrichment (6-mer frequency, TF over GST control) with ETV2.
Consider ATACCG, for which the binding signal in the experiment with ELK3 was 1.15 fold enrichment (6-mer frequency, TF over GST control); in the experiment with ELK4 it was 1.04 fold enrichment (6-mer frequency, TF over GST control); with ETV2 it was 1.07 fold enrichment (6-mer frequency, TF over GST control); with ELF3 it was 1.2 fold enrichment (6-mer frequency, TF over GST control); in the experiment with ETV7, 1.04 fold enrichment (6-mer frequency, TF over GST control).
As for GGAAGA, the binding signal with ELK3 is 1.19 fold enrichment (6-mer frequency, TF over GST control); with ETV2, 1.09 fold enrichment (6-mer frequency, TF over GST control); with ELF3, 1.19 fold enrichment (6-mer frequency, TF over GST control); in the experiment with ETV7 it was 1.13 fold enrichment (6-mer frequency, TF over GST control).
As for ACGATG, the binding signal with ELK3 was 1.17 fold enrichment (6-mer frequency, TF over GST control); with ETV2, 1.14 fold enrichment (6-mer frequency, TF over GST control); with ELF3, 1.17 fold enrichment (6-mer frequency, TF over GST control); with ETV7, 1.2 fold enrichment (6-mer frequency, TF over GST control).
For CGCGAC, the binding signal was 1.14 fold enrichment (6-mer frequency, TF over GST control) with ELK4; 1.34 fold enrichment (6-mer frequency, TF over GST control) with ETV2; 1.05 fold enrichment (6-mer frequency, TF over GST control) with ELF3.
In the case of AACTGA, the binding signal is 1.06 fold enrichment (6-mer frequency, TF over GST control) in the experiment with ELK3; 1.07 fold enrichment (6-mer frequency, TF over GST control) with ETV2; 1.12 fold enrichment (6-mer frequency, TF over GST control) with ELF3; 1.05 fold enrichment (6-mer frequency, TF over GST control) in the experiment with ETV7.
TCGCTG: the binding signal with ELK3 was 1.23 fold enrichment (6-mer frequency, TF over GST control); in the experiment with ELK4, 1.15 fold enrichment (6-mer frequency, TF over GST control); with ELF3 it was 1.12 fold enrichment (6-mer frequency, TF over GST control); with ETV7, 1.06 fold enrichment (6-mer frequency, TF over GST control).
